In the library only some 1.4% were active in any assay of this set; here they are far more common.
Rango complex inh: Rango-importin beta binding inhibition. Potency, µM (highest dose often 92.2 µM), without a hit: at the top dose inhibition of complex formation. Rango CFP/YFP FRET sensor + importin beta, 45 min. 340,000 tested, 0.031% active. Q14974;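 also: potency is read from the fitted curve at half-maximal effect; 0% = DMSO wells and 100% = buffer wells lacking importin beta; nearly all actives have a fitted effect of over 15% in size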
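FRET biosensor Rango (snurportin 1 IBB between N-terminal EYFP and C-terminal Cerulean), 50 nM in PBS/1 mM DTT/0.02% Tween-20/0.1% BSA, preincubated 5 min RT with compound; 0.125 microM importin beta added, 45 min RT, CFP/YFP FRET ratio read.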
MmCpn inh: blocks the Methanococcus maripaludis chaperonin Mm-Cpn; Potency, µM (top dose mostly 76.9 µM), for the others: at the top dose activity, negative = inhibition, actives largely listed as inhibitors; purified Mm-Cpn ATPase, ADP Transcreener TR-FRET; 330,000 tested, 0.031% active; active = well fitted inhibition curve with a large enough effect; inconclusive = small, poorly fitted or top-dose-only effect; also: potency is read from the fitted curve at half-maximal effect; % is scaled to controls: 0 for no effect and ±100 for the full control effect; nearly all actives have a fitted effect of over 80% in size
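ATPase turnover read by TR-FRET ADP competition (Eu cryptate antibody/ADP-d2, 665/590 nm): 10uM ATP final, 25nM Mm-CPN final, 30 min 37degC after 10-min compound preincubation, pH 7.4 Tris/KCl/MgCl2/DTT buffer.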
CCT modulator: cytosolic chaperonin activity modulation; purified chaperonin ATPase assay, HTRF ADP detection, 30 min; activity change, % (concentration not given with the values), hits read low; 360,000 tested, 0.3% active; AID 651819; in the data active = activity change below about -30%; also: % is scaled to controls: 0 for no effect and ±100 for the full control effect
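We incubate TRiC, 40 or 20 nM final, with library compounds at 76 uM and 10 uM ATP for 30 min at 37 °C. ADP formed is detected with Transcreener HTRF reagents after 30 min at room temperature.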
hERG WT inh: blocks the wildtype human KCNH2 potassium channel; U2OS, BacMam KCNH2, thallium flux FluxOr; stronger effect = lower value; activity change, % at 1.84 µM; 340,000 tested, 0.37% active; AID 720551;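 active = maximum activity change below -70%; inconclusive = maximum activity change between -70% and -50%; inactive = maximum activity change above -50%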; also: % is scaled to controls: 0 for no effect and ±100 for the full control effect
Target sequence (Q12809 whole entry, looked up): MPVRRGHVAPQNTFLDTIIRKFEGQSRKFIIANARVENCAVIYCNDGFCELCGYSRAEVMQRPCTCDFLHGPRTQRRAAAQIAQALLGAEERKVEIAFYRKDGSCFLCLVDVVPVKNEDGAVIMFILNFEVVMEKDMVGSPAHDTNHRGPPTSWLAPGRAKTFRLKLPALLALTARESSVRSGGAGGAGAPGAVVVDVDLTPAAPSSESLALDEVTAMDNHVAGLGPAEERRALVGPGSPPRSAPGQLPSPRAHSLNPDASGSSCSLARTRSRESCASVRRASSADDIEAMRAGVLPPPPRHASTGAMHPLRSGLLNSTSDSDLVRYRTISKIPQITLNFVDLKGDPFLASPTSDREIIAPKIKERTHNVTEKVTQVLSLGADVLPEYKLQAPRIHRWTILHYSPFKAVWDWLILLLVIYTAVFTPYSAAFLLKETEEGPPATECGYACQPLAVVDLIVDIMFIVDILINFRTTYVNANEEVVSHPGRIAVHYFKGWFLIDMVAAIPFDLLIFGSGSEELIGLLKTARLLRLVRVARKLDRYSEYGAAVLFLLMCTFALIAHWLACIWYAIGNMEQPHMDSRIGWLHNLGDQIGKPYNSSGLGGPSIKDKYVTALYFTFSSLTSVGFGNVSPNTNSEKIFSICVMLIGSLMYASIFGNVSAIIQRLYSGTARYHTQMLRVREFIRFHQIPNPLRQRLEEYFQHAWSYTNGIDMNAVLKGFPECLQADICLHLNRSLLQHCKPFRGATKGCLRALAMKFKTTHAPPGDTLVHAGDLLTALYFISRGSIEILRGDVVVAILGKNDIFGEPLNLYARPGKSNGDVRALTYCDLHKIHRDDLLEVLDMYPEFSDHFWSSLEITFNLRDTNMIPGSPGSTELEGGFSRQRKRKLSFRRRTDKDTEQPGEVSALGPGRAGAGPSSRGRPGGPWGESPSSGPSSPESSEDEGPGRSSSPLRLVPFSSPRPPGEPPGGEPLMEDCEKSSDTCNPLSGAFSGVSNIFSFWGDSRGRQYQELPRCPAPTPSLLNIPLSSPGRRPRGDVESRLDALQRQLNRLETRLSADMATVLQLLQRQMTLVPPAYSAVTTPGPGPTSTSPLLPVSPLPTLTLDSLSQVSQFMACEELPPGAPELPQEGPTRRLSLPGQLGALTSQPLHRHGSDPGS
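U2OS cells were transduced with wild-type KCNH2 virus (2.03 x 10^8 / mL) for 4 h at room temperature, then cultured overnight at 37 C. Thallium flux was read with FluxOr dye. Rate constants were normalized to DMSO controls.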
KCNH2 3.1 inh: blocks the human KCNH2 3.1 channel isoform. AID 720553. activity change, % (tested at about 1.8 µM). 340,000 tested, 0.95% active. U2OS KCNH2 3.1, thallium flux FluxOr; stronger effect = lower value;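 active = maximum activity change below -70%; inconclusive = maximum activity change from -70% to -50%; inactive = maximum activity change above -50%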;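 also: thallium influx rate constant from kinetic fluorescence after stimulation buffer; % is scaled to controls: 0 for no effect and ±100 for the full control effect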
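U2OS cells transduced with KCNH2 3.1 mutant virus (1.77 x 10^8 /mL, 4 h), plated overnight at 37 C, loaded 45 min with FluxOr dye plus Red40 quencher. Thallium flux rate constant from kinetic reads after stimulation buffer, normalised to controls.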
Rango dissoc inh: inhibition of RanGTP-driven Rango-importin beta dissociation; O95149+P62826; Biochemical FRET Rango-importin beta, RanGTP-induced dissociation; Potency, µM (top dose mostly 46.1 µM), inactives show at the highest dose activity change, negative = inhibition; 340,000 tested, 0.071% active; also: potency is read from the fitted curve at half-maximal effect; % of control where 0% means no effect; nearly all actives have a fitted effect of over 45% in size
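Compounds sat 5 min at room temperature with 0.1 uM Rango biosensor plus 0.25 uM importin beta, then FRET pre-read. RanGTP-RCC1 (0.6 uM Ran, 2mM GTP, 0.2 uM RCC1) added for 45 min, and the CFP/YFP post-read measured blocked complex dissociation.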
The depositor's hits bear a star; ? = inconclusive; · = no result shown. Unless noted, calls follow the shape of the full dose curve.

SMILES	Rango complex inh	MmCpn inh	CCT modulator	hERG WT inh	KCNH2 3.1 inh	Rango dissoc inh
CN(Cc1ccccc1)C(NC(=O)c1ccco1)C(Cl)(Cl)Cl (centres undefined)	0%	0%	-2	-5	-4	0%
CC(C)Oc1ccc(S(=O)(=O)N2CCOCC2)cc1NC(=O)C1COc2ccccc2O1 (centres undefined)	0%	0%	3	-24	-23	59%
CCC(CC)C(=O)N(C)c1c(C)nc2c(OCc3ccc(Cl)cc3)cccn12	·	·	-1	·	·	·
CCCN(CCC)Cc1c(C(=O)N/N=C/c2ccc(Br)cc2)nnn1-c1nonc1N	-3%	-1%	-2	12	-78*	0%
CN(C(=O)CSc1n[nH]c(-c2cccs2)n1)C1CCS(=O)(=O)C1 (centres undefined)	3%	0%	0	4	6	11%
CCNC(=S)NC1CC2CCCC(C1)N2Cc1ccc(C)cc1 (centres undefined)	0%	-7%	0	15	-44	9%
Cc1cccc(C)c1NC(=O)C(=O)NCC1CCCN1S(=O)(=O)c1cccs1 (centres undefined)	-3%	-2%	-2	1	-21	-16%
Cc1ccc(N2C(=O)CC(n3nc(C)cc3C)C2=O)cc1 (centres undefined)	1%	0%	-5	-6	-211*	-6%
O=C(CNC(=S)N(CCCN1CCOCC1)Cc1cccs1)NCc1ccccc1Cl	6%	-2%	3	-113*	-123*	-6%
OCC1(CCc2ccccc2)CCCN(CCCc2ccccc2)C1 (centres undefined)	2%	0%	-1	?	-96*	4%
O=C(Cn1cncn1)NCCCc1ccccc1	3%	-2%	2	-177*	6	22%
O=S(=O)(NCc1cccnc1)c1ccc(Cl)c2ccccc12	1%	0%	-1	-3	-3	15%
CCOC(=O)c1cnn(-c2ccc(NS(=O)(=O)c3ccc(Cl)cc3)cc2)c1C(F)(F)F	1%	-2%	-98*	0	3	1%
O=C(CN1CCN(C/C=C/c2ccccc2)CC1)NCc1ccc(Cl)cc1	0%	1%	-4	?	-124*	-8%
COc1cccc(CNC(=O)Cc2ccc(-c3ccccc3)cc2)c1	4%	-1%	-1	0	-7	-5%
O=S(=O)(NCc1cccnc1)c1ccc(Cl)c(Cl)c1Cl	10%	0%	-48*	3	9	20%
O=C(c1sc2cc([N+](=O)[O-])ccc2c1Cl)N1CCOCC1	3%	2%	1	-97*	40	1%
CCOc1ccc(CCNC(=O)c2cccc(N3CCCC3=O)c2)cc1OCC	-1%	-2%	-1	-2	13	0%
Cc1ccc(C(=O)CSc2nnc(COc3ccc(C#N)cc3)n2-c2ccccc2)cc1	-7%	-8%	1	8	-17	-6%
CCOCCCN(C)C1CCN(C(=O)c2oc3ccccc3c2NC(=O)Cc2ccc(F)cc2)CC1	3%	-3%	1	-107*	-83*	6%
CN(C)C(=O)CSc1nc2ccccc2n1Cc1ccccc1	-1%	-2%	2	7	18	2%
COc1cc(CCCN2C(=S)NC[C@@H]2Cc2ccccc2)cc(OC)c1OC	1%	·	0	1	-9	33%
S=c1nc(-c2ccccc2)[nH]c2ccccc12	-2%	-1%	-1	-11	31	-8%
CCOC(=O)N1CCC(N(CCOC)C(=S)Nc2cccc(SC)c2)CC1	1%	5%	1	3	0	-9%
COc1ccc(NC(=O)CSc2nnnn2C2CC3C=CC2C3)cc1 (centres undefined)	0%	5%	-2	-81*	-3	0%
SMILES	Rango complex inh	MmCpn inh	CCT modulator	hERG WT inh	KCNH2 3.1 inh	Rango dissoc inh
Cc1cc(C(=O)N/N=C/c2cc(Br)cc(Br)c2OC(=O)c2cccc(F)c2)n[nH]1	?	-1%	-2	1	-2	3.7µM*
O=C(OCC(=O)N1CCc2ccccc2C1)c1ccc(O)cc1	-1%	1%	-1	-19	17	15%
Cn1cccc1C(=S)N=P(C1CCCCC1)(N1CCOCC1)N1CCOCC1	3%	1%	-52*	-5	5	0%
Oc1cccc(/C=N/Nc2nn3cnnc3c3ccccc23)c1	0%	-1%	0	14	-114*	2%
N#CC(CCc1ccccc1[N+](=O)[O-])(CCc1ccccc1[N+](=O)[O-])C(N)=O	0%	·	-2	?	-121*	1%
CCOC(=O)C1CCN(C(=O)c2ccccc2N(C)S(C)(=O)=O)CC1	1%	0%	-5	-26	-91*	1%
CCCCn1cnc2c(SCc3cccc(F)c3)nc(N)nc21	?	·	-3	13	-1	27%
O=C(NCCc1nc2ccccc2[nH]1)/C(=C/c1ccc2c(c1)OCO2)NC(=O)c1ccc(Cl)cc1Cl	0%	-1%	1	-165*	-107*	?
Cc1[nH]n(-c2ccccc2)c(=O)c1N=Nc1ccc(F)cc1	?	-2%	1	30	-79*	?
Cc1ccc(Cn2cc(S(=O)(=O)c3ccc(Cl)cc3)c(=O)c3cc(F)ccc32)cc1	-2%	2%	-3	-37	-36	-20%
O=C(CN1CCC(n2nnc3cc(F)ccc32)CC1)NC1CC1	2%	1%	-2	-2	-8	?
Cc1ccc(S(=O)(=O)Oc2ccc(/C=C3\C(=N)N4N=C(S(C)(=O)=O)SC4=NC3=O)cc2)cc1	0%	3%	-1	-4	-115*	12%
COc1ccc(CN2C3CCCC2CC(NC(=O)Nc2cccc(C)c2)C3)cc1 (centres undefined)	-5%	-19%	2	-87*	-114*	3%
O=C(c1cnc(Cl)c(Cl)c1)N1CCN(S(=O)(=O)c2cccs2)CC1	·	·	0	8	3	·
COc1ccc(N(CC(=O)Nc2cc(Cl)ccc2C)S(=O)(=O)c2c(C)n[nH]c2C)cc1	1%	-5%	-59*	12	2	7%
CC(C(=O)Nc1cccc([N+](=O)[O-])c1)N1CCN(C/C=C/c2ccccc2)CC1 (centres undefined)	-4%	-5%	0	9	-85*	-8%
COC(=O)CN1C(=O)[C@H]2[C@@H](C3CC3)N3C(=O)CN(Cc4ccccn4)C(=O)[C@@]3(Cc3ccccc3)[C@H]2C1=O	1%	2%	-40*	7	8	-7%
O=C(NNS(=O)(=O)c1ccc(Br)cc1)NC1CCCCC1	1%	1%	-3	-2	?	-18%
CCc1ccc(-n2c(=S)sc3c(=O)n(-c4ccccc4C)c(SCC(=O)O)nc32)cc1	?	1%	2	-9	-1	?
Cc1cccc(OCc2n[nH]c(=S)n2Cc2ccccc2)c1	0%	0%	-7	-5	5	6%
